Bioassay records (PubChem)
Hits are enriched below; roughly 19% of the tested compounds scored in any of these assays.
HepG2 viability: HepG2 cytotoxicity, counter-screen for TGF-b inhibitors; HepG2 CAGA-GFP viability, ATP luminescence, 18 h; Potency, µM (top dose mostly 46.1 µM), usual class: cytotoxic; 410,000 compounds, 0.76% hits; AID 588856
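CellTiter-Glo luminescence gave cytotoxicity after 18 hours at 37 degrees C. The cells were HepG2 CAGA-GFP in 1% FBS DMEM, stimulated with 500 pg/mL TGF-beta after compound addition. %Activity was normalised to no-cell wells (complete cell-killing) and DMSO (no toxicity), and curves were fitted and classified.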
DT40 TDP1 no CPT: qHTS for Inhibitors of human tyrosyl-DNA phosphodiesterase 1 (TDP1): qHTS in cells in absence of CPT | 420,000 compounds, 15% hits | AID 686978, 2013 | DT40 Tdp1-/- hTDP1 cells, no CPT, ATP luminescence, 48 h | Potency, µM (series often up to 46.2 µM), actives largely listed as inhibitors; note: nearly all actives have a fitted effect of over 55% in size
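Stably hTDP1-transfected Tdp1-null chicken DT40 cells were treated with library compounds minus camptothecin and grown for at least 48 hr at 37 °C, after which cellular ATP was quantified by luminescence.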
IL1B secr inh: blocks inflammasome-driven IL-1 beta release; THP-1 LPS/ATP IL-1B secretion, AlphaLISA, 16 h; active compounds read low; activity change, % at 57.5 µM; 360,000 compounds, 4.7% hits; AID 743279; in the data active = activity change below about -50%; inconclusive = mostly about -30% to -49%
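THP-1 cells pretreated 1 hr with compounds (up to 57.5 uM final), then stimulated with LPS (250 ng/mL final) plus ATP (1.25 mM final); secreted IL-1B measured by AlphaLISA after 16 hr, decreased signal indicating inhibition.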
TGFb SMAD3 inh: blocks TGF-b signaling; HepG2 CAGA-GFP TGF-b/SMAD3 reporter, GFP fluorescence, 18 h; TGF-beta stimulated, 500 pg/mL final; Potency, µM (titrated, usually from 46.1 µM), most hits filed as inhibitors; 410,000 compounds, 1.2% hits; note: nearly all actives have a fitted effect of over 65% in size
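Read-out: total well GFP (ex488/em500-530) summed from mean per-cell fluorescence. Cells: HEPG2 CAGA-GFP, 1% FBS DMEM, 18 h at 37 degrees C with 500 pg/mL final TGF-beta. Unstimulated wells served as the full-inhibition control; stimulated DMSO wells = 0%.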
TDP1 cell CPT: DT40-hTDP1 cell growth loss with CPT; chicken DT40 Tdp1-/-;hTDP1 cells + 20 nM CPT, ATP luminescence, 48 h; Potency, µM (top dose mostly 46.2 µM), usual class: inhibitors; 420,000 compounds, 12% hits; AID 686979; note: nearly all actives have a fitted effect of over 55% in size
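Chicken DT40 Tdp1-/- cells stably complemented with human TDP1 were seeded at 400 cells/well in medium containing 20 nM camptothecin, exposed to pin-transferred compounds, and grown at 37 °C for at least 48 hr. Viability was read as ATP luminescence.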
TDP1 block: inhibitors of human tyrosyl-DNA phosphodiesterase TDP1. Q9NUW8. recombinant TDP1, AlphaScreen DNA substrate cleavage. Potency, µM (top dose mostly 130 µM), usual class: inhibitors. 350,000 compounds, 0.28% hits. AID 485290; note: nearly all actives have a fitted effect of over 40% in size
Target sequence (Q9NUW8 whole entry, looked up): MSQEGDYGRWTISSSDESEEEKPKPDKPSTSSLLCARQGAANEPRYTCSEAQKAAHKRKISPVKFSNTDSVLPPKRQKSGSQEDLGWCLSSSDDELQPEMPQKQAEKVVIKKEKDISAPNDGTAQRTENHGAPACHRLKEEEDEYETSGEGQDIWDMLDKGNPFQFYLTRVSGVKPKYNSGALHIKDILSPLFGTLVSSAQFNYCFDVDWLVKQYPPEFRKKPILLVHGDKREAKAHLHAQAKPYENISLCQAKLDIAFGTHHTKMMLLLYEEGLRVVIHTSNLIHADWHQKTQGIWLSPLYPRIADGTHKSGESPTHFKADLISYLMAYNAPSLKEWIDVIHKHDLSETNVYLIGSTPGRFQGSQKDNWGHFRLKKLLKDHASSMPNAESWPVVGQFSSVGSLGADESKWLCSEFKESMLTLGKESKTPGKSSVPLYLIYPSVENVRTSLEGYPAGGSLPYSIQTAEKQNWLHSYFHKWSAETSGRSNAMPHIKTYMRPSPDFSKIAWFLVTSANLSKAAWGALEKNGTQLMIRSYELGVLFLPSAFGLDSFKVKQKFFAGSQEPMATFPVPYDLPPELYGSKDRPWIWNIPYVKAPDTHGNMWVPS
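Recombinant E. coli-expressed Tdp1 (1 nM) preincubated with compound 15 min at RT, then 5'-biotin/3'-phosphotyrosine-FITC DNA substrate (15 nM) added for 5 min. AlphaScreen beads (10 ug/ml) added, 10 min RT; tyrosine-FITC cleavage read as signal loss.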
A number is an active result; . = inactive; ? = inconclusive; / = no result shown; ! = a repeat was not active; [ ] = remark or other dose. Unless noted, calls come from the whole dose curve; as a rule, active = well fitted curve in the direction sought with a large enough effect; inconclusive = small, poorly fitted or top-dose-only effect, or another doubt; inactive = no such curve, though single readings can be large; an effect the other way counts as inactive or inconclusive.

SMILES | HepG2 viability | DT40 TDP1 no CPT | IL1B secr inh | TGFb SMAD3 inh | TDP1 cell CPT | TDP1 block
COc1ccc(-c2c3c(=O)n(C)c(=O)n(C)c3cn2-c2ccccc2)cc1 | . | 13µM | . | . | 26µM | .
O=C(c1cccs1)N1CCCC(N2CCN(c3cccc(C(F)(F)F)c3)CC2)C1 (stereo not given) | . | ? | . | . | ? | .
CN(C)c1ccc(/C=C/C=C2/C=Cc3ccccc32)cc1 | . | ? | / | . | ? | /
O=C(Cn1ccc2cc(S(=O)(=O)N3CCCC3)ccc21)NCc1ccccc1Cl | . | . | / | . | . | .
O=C(Cn1c(=O)n(-c2ccc(Cl)cc2)c(=O)c2c3c(sc21)CCC3)c1ccccc1 | . | ? | / | . | ? | .
Cc1ccc(SCC(=O)N2CCOCC2)cc1 | . | . | . | . | . | .
COc1cccc(OCc2cc(C(=O)N3CCN(c4ccccc4O)CC3)no2)c1 | . | 13µM | . | . | 16.4µM | .
CCOC(=O)c1oc2c(c1C)-c1nn(Cc3cccc(Cl)c3)cc1CC2 | . | . | / | / | ? | .
COC(=O)C1=C(C)N(Cc2ccccc2)C2=C3C(=O)OCCC3[C@@](O)(C(=O)OC)C(=O)N2C1c1ccccc1 (stereo not given in full) | / | / | / | / | / | .[21 µM]
CC(=O)Nc1ccn(C2OC(C(COC(C)=O)NC(=O)C(C)NC(=O)OC(C)(C)C)C(OC(C)=O)C2OC(C)=O)c(=O)n1 (stereo not given) | . | / | / | . | / | .
O=C(O)C1C2C=CC(C2)C1C(=O)NCc1cccs1 (stereo not given) | . | . | . | . | . | 45µM
CN(C)Cc1csc(NC(=O)Nc2cccc(C(F)(F)F)c2)n1 | . | 18µM | . | . | 15µM | /
COc1cc(C2CC(=O)c3c([nH]c(C(=O)OCC4CCCCC4)c3C)C2)cc(OC)c1OC (stereo not given) | . | 1.64µM | / | . | 1.3µM | .
CCc1nc2ccc(C(=O)Nc3ccc(C(=O)N(C)C)cc3)cn2c1N(C)CCCc1ccccc1 | . | ? | . | . | ? | /
COc1ccc(Cl)cc1NC(=O)c1cn(C2CCCC2)c(=O)c2c1c1ccccc1n2C | . | ? | / | . | ? | .
CCc1c(C2(O)CCCCC2)[nH]c2cnccc12 | . | 18µM | . | . | ? | .
O=C(Nc1ccc2c(c1)OCO2)C1CC(c2cccc(Br)c2)=NO1 (stereo not given) | . | . | . | . | . | /
COCCNc1nc2cc(-c3ccccc3OC)sc2c(=O)n1C | . | 13µM | . | . | 18.4µM | /
CCC(Sc1nc2nccnc2c(=O)n1Cc1ccc(C)cc1)C(=O)NC1CCCCC1 (stereo not given) | . | ? | / | . | ? | .
CCN(CCNC(=O)CCCn1nc(C)n2c(cc3sccc32)c1=O)c1ccccc1 | . | 23µM | . | . | 15µM | .
CSc1ncc(CN2CCc3c([nH]c4ccccc34)C2c2cccc(O)c2)cn1 (stereo not given) | . | 26µM | . | 11µM | ? | .
CCN(Cc1ccncc1)Cc1cn[nH]c1-c1cc(OC)c(OC)c(OC)c1 | . | . | . | . | . | .
CC(C)(C)C(=O)Nc1ccc(-c2cn3ccsc3n2)cc1 | . | ? | . | . | 14µM | .
CCc1ccc(C(=O)c2cn(CC(=O)Nc3ccc4c(c3)OCCO4)c3ccc(CC)cc3c2=O)cc1 | . | . | / | . | . | .
CC(C)(O)c1ccccc1CC[C@@H](SCC1(CC(=O)O)CC1)c1cccc(/C=C/c2ccc3ccc(Cl)cc3n2)c1 | . | ? | . | ? | ? | /
SMILES | HepG2 viability | DT40 TDP1 no CPT | IL1B secr inh | TGFb SMAD3 inh | TDP1 cell CPT | TDP1 block
Clc1ccc(-c2nnc3n2CCCCC3)cc1 | . | . | . | . | . | .
CCOC(=O)N1CCN(C(=O)c2cc3c(=O)[nH]c4ccccc4c3s2)CC1 | . | 16µM | . | . | ? | .
c1ccc(-c2noc(-c3ccncc3)n2)nc1 | 10µM | ? | . | . | ? | .
CC(C)(CO)[C@@H](O)C(=O)NCCC(=O)NCCSSCCNC(=O)CCNC(=O)[C@H](O)C(C)(C)CO | / | . | / | / | . | /
C#CCn1cc2c(c1-c1ccccc1)c(=O)n(C)c(=O)n2C | . | 21µM | . | . | 16µM | /
CC(=O)Nc1ccc(S(=O)(=O)N2CCN(S(=O)(=O)c3ccc4c(c3)OCCO4)CC2)cc1 | / | / | / | / | / | .
CC1(NC(=O)C2CCCCC2)CCS(=O)(=O)C1 (stereo not given) | . | . | . | . | . | .
CN1C[C@@H]2C(c3ccc(C(F)(F)F)cc3)C3(c4ccc(C#N)cc4)CC2(C3)[C@H]1c1ccccc1 (stereo not given in full) | . | 23µM | . | . | 10µM | .
N#Cc1ccsc1NC(=O)CN(Cc1ccccc1)Cc1ccccc1 | . | 14.6µM | . | ? | 20.6µM | .
Cc1cccc(-c2ccc(NC(=O)C3CCN(CC4CC4)CC3)cc2)c1 | . | 18µM | ? | ? | ? | /
CCC(=O)N1CCCC1(C)C(=O)NCc1ccc(SC)cc1 (stereo not given) | . | . | . | . | . | /
CCCCCCCCN1C(=O)[C@H](CC(=O)NCc2cccc3ccccc23)C[C@@]2(C(=O)OCC)CCC=C12 | / | 21µM | ? | / | ? | /
COc1ccc2nc(SC(C)C(=O)NC3CCCC3)[nH]c2c1 (stereo not given) | . | . | . | . | ? | .
Cc1ccc(N2C(=O)C3C4C=CC(CNC(=S)Nc5ccc(F)cc5)(O4)C3C2=O)cc1 (stereo not given) | . | 18.4µM | . | . | ? | .
Cc1ccc(-c2nc(CN(C)Cc3cccc4cnccc34)c(C)o2)s1 | . | 20.6µM | . | ? | ? | /
Cc1ccc2c(CN3CCOCC3)cc(=O)oc2c1C | . | . | . | . | . | /
Cc1cc(C)c(NC(=O)Cn2c(=O)n(CCC(=O)NCc3ccccc3Cl)c(=O)c3sccc32)c(C)c1 | . | . | / | . | . | .
N=c1n(CCN2CCCCC2)c2ccccc2n1CC(O)COc1ccccc1 (stereo not given) | . | 14.6µM | -55.5 | 11.2µM! | 18.4µM | .
COc1ccc(C(=O)C2CCCN(Cc3cccn3-c3nccs3)C2)cc1OC (stereo not given) | . | 13µM | . | ? | 18µM | /
